Only some compounds are listed: those with a hit (about 2% of all), similar ones and a draw of the others.
TAG inh – inhibitors of triacylglycerol accumulation | H9c2 cells, Nile Red lipid (TAG) fluorescence; cells loaded with 200 µM oleic acid | inhibition, % at 12.5 µM | hit rate 0.66% among 230,000;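 active = pattern-corrected inhibition of lipid staining of at least 50% with the nuclear-stain viability signal not falling by more than 50%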
CHT inh – human CHT choline transport inhibition; B-score at 10 µM; hit rate 0.86% among 310,000; AID 488975; CHT-expressing cells, membrane potential dye, choline response; hits give low values;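 active = B-score over 3 SD under the library average, and starting fluorescence ratio not unusually high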;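 note: choline stimulus applied at its EC90 after an EC20 pre-addition; B-score computed on integrated fluorescence ratio after choline addition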
Target sequence (Q9GZV3 whole entry, looked up): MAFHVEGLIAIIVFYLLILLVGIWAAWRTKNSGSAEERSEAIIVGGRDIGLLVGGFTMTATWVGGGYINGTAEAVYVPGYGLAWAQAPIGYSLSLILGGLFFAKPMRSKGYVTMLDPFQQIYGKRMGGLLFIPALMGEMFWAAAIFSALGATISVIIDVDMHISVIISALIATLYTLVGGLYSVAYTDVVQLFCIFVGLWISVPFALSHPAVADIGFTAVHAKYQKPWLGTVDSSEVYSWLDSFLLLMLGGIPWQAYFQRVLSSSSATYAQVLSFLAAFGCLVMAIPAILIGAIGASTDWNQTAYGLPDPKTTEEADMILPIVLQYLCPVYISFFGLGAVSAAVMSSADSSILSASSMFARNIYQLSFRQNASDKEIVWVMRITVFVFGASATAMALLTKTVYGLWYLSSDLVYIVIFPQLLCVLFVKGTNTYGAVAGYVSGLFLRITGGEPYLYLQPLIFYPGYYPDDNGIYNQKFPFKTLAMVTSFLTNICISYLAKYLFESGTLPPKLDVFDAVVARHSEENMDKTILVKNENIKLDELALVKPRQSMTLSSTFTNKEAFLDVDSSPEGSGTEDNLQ
Kir21 block – Kir2.1 (mouse) channel inhibition; P35561; HEK293-Kir2.1, FluxOR thallium flux fluorescence; hits give low values; B-score at 10 µM; hit rate 0.85% among 310,000; AID 1672;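 active = fluorescence ratio B-score at or below minus 3 SD of library scores, with starting-brightness B-score within 2 SD, cut at about -4.2 in these data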;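 note: channel flux triggered by added potassium and thallium sulfate stimulus; B-score of peak minus minimum fluorescence over baseline after thallium stimulus; more negative B-score means stronger Kir2.1 block with less thallium influx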
CHT allo act – allosterically activates the human high affinity choline transporter | AID 488977 | hit rate 0.49% among 310,000 | B-score at 10 µM | CHT-expressing cells, membrane potential dye, choline EC20; hits give high values; LV-AA mutant CHT in HEK293 cells | Q9GZV3;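 active = initial fluorescence not abnormally high and integrated response B-score, plate-corrected, over 3 SD above library mean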
hERG inh – counter-screen for Kir2.1 inhibitors: effect on human hERG | AID 2236 | shares compounds with Kir21 block | hERG-expressing cells, thallium flux | hit rate 20% among 320 | inhibition, % at 10 µM;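 note: host cells are CHO cells stably expressing hERG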
KCNK9 inh – tests whether Kir2.1 inhibitors also affect human KCNK9 | hit rate 5% among 320 | inhibition, % at 10 µM | KCNK9-expressing cells, ion flux inhibition | shares compounds with Kir21 block
Kir21 ephys inh – inhibitors of mouse Kir2.1 potassium channel; Kir2.1 cells, automated patch-clamp current inhibition; AID 463252; hit rate 71% among 320; inhibition, % at 25 µM; shares compounds with Kir21 block
CHT block conf – human CHT inhibition, confirmatory screen; shares compounds with CHT inh; CHT-expressing cells, choline membrane potential dye; LV-to-AA substituted CHT, HEK293 cells; CHT activity remaining % of control (hits give low values), % at 10 µM; hit rate 70% among 2,400; AID 493221;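 active = choline transporter activity left, mean of duplicates at 10 µM, below buffer-only control mean minus 3 SD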;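 note: depolarization triggered by choline at its EC90 following an EC20 pre-addition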
HEK293 CHT ctr – activity in parental HEK293 cells lacking CHT; shares compounds with CHT inh; membrane potential dye, choline response; active = decrease or increase beyond buffer ±3SD; membrane potential ratio readout (active if shifted either direction beyond buffer ±3SD; no single direction) at 10 µM; hit rate 4% among 2,400; AID 493222;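 note: parental cells lack the transporter so any hit is non-specific; ratio is peak minus trough fluorescence over baseline after EC90 choline challenge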
Of the large screens only hits and unclear results are named; the others gave an inactive call (follow-up assays come after a bar, where shown). Unless noted, the rule behind the calls is not given here.

COc1ccc(-c2nc(-c3cccs3)c(-c3cccs3)[nH]2)cc1O	CHT inh -7.22, Kir21 block -5.58 | CHT block conf 69.8% | HEK293 CHT ctr inactive
CCC(C)NCCOCCOc1ccccc1-c1ccccc1 (stereo unspecified)	CHT inh -5.78, Kir21 block -6.18 (no result: TAG inh) | hERG inh inactive | KCNK9 inh inactive | Kir21 ephys inh 35.0% | CHT block conf 47.7% | HEK293 CHT ctr -15
O=C(N/N=C/c1cc([N+](=O)[O-])ccc1O)C1CC1	none
O=C(OCc1nc2ccsc2c(=O)[nH]1)c1ccc(Cl)s1	CHT inh -11.4 | CHT block conf 5.9% | HEK293 CHT ctr inactive
Cc1cc(NCCc2ccccc2F)n2ncnc2n1	none
COC(=O)[C@H]1C[C@H](OC(=O)NCc2ccccc2F)[C@@]2(O)CN(S(=O)(=O)c3ccc(C)cc3)CC2[C@H]1C(=O)OC (stereo partly specified)	none (no result: CHT inh, Kir21 block, CHT allo act)
COc1ccc(CN2CCCN(S(=O)(=O)c3ccc(Br)cc3)CC2)cc1	Kir21 block -6.78 (no result: TAG inh) | hERG inh 67.0% | KCNK9 inh inactive | Kir21 ephys inh 31.2%
O=C(c1ccncc1)N1CCN(S(=O)(=O)c2ccccc2F)CC1	none (no result: CHT inh, Kir21 block, CHT allo act)
COC(=O)c1ccc(O)c(Sc2cc(C(=O)OC)ccc2O)c1	CHT inh -5.25 | CHT block conf inactive | HEK293 CHT ctr inactive
CCN(CC)CCNC(=O)C(=O)Nc1ccc2c(c1)N(S(=O)(=O)c1cccs1)CCC2	none
CC(/C=C1\SC(=S)N(CC(=O)O)C1=O)=C\c1ccccc1	CHT inh -6.03 | CHT block conf 40.4% | HEK293 CHT ctr inactive
O=C(COC(=O)c1cc[n+]([O-])cc1)Nc1cccc(Br)c1	none (no result: CHT inh, Kir21 block, CHT allo act)
C[C@@H](C(=O)N=c1sc2ccccc2n1C)N1C(=O)C2CC=CCC2C1=O (stereo partly specified)	none (no result: CHT inh, Kir21 block, CHT allo act)
C[C@H](CO)N1C[C@H](C)[C@@H](CN(C)Cc2ccncc2)Oc2c(NC(=O)C3CC3)cccc2C1=O	none (no result: CHT inh, Kir21 block, CHT allo act)
Cn1c2ccc(F)cc2c2ncn(CCN3CCOCC3)c(=O)c21	none
Cc1cccc(NS(=O)(=O)c2cccc(C(=O)NCC(c3ccco3)N3CCCCC3)c2)c1 (stereo unspecified)	CHT inh -6.65 | CHT block conf 13.8% | HEK293 CHT ctr inactive
COc1ccc(OC)c2nc3c(cc12)CCC3	none (no result: TAG inh)
Cc1cc(C)c(OCCCCN(C)C)c(Br)c1	none
CCc1ccc2c(c1)C(c1ccc([N+](=O)[O-])cc1)=NNC(c1ccc(F)cc1)=N2	none (no result: TAG inh)
Fc1ccccc1CCNc1c2c(nc3ncnn13)CCCC2	CHT inh -6.93 | CHT block conf 63.2% | HEK293 CHT ctr inactive
Cc1cc(C(=O)N2CCC2(C)C(=O)NS(=O)(=O)c2cccc(Cl)c2)nn1C (stereo unspecified)	none (no result: CHT inh, Kir21 block, CHT allo act)
CC(C)(C)S(=O)(=O)/C(C#N)=N/Nc1ccc(C#N)cc1	none | CHT block conf 55.4% | HEK293 CHT ctr inactive
COc1ccc(-c2cc(C(=O)Nc3ccc(C(N)=O)cc3)c3ccccc3n2)cc1	none (no result: TAG inh)
CN(C)CC1CCCCC1OC(=O)c1ccc(Cl)cc1 (stereo unspecified)	none (no result: TAG inh)
OCC(O)CSc1nc(-c2ccccc2)nc2c1CCC2 (stereo unspecified)	none (no result: TAG inh)
O=[N+]([O-])c1c(Nc2ccccc2O)cc(Cl)c2nonc12	CHT inh -8.5, Kir21 block -7.18 | CHT block conf 38.5% | HEK293 CHT ctr inactive
O=C(N/N=C/c1cccc(Oc2ccccc2)c1)c1cccc(O)c1	CHT inh -5.26, Kir21 block -8.12 | hERG inh inactive | KCNK9 inh inactive | Kir21 ephys inh 41.2% | CHT block conf 66.5% | HEK293 CHT ctr inactive
Cc1ccccc1OCC(=O)Nc1ccc(S(=O)(=O)Nc2ccccn2)cc1	none (no result: TAG inh)
O=C(CSc1c2c(nc3ccc(Cl)cc13)CCCC2)NCCCN1CCOCC1	CHT inh -8.6 | CHT block conf 18% | HEK293 CHT ctr inactive

Bioassay records (PubChem BioAssay)
